Assay outcomes as filed in PubChem BioAssay.
CHT block = inhibitors of human choline transporter CHT | AID 488975 | hit rate 0.86% among 310,000 | CHT-expressing cells, membrane potential dye, choline response; hits give low values | Q9GZV3 | B-score at 10 µM;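 active = B-score over 3 SD under the library average, and starting fluorescence ratio not unusually high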;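 also: choline stimulus applied at its EC90 after an EC20 pre-addition; B-score computed on integrated fluorescence ratio after choline addition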
Target sequence (Q9GZV3 whole entry, looked up): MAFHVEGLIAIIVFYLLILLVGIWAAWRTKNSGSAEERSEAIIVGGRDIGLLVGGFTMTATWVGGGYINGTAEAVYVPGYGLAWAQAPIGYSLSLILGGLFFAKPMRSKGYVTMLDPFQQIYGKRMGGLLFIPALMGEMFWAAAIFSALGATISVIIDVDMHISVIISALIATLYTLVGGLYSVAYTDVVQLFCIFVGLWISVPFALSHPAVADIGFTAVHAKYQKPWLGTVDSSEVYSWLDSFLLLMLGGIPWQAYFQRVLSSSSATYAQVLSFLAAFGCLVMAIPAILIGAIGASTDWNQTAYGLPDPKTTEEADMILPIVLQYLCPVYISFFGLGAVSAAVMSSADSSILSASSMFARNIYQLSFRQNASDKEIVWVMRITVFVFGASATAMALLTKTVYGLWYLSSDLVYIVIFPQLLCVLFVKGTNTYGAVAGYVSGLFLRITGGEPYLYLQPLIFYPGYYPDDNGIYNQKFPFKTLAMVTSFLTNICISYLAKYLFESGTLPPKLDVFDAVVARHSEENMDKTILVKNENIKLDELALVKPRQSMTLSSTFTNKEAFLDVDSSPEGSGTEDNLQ
CHT allo act = allosteric activators of human choline transporter CHT; hit rate 0.49% among 310,000; B-score at 10 µM; Q9GZV3; CHT-expressing cells, membrane potential dye, choline EC20; hits give high values; LV-AA mutant CHT in HEK293 cells;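 active = initial fluorescence not abnormally high and integrated response B-score, plate-corrected, over 3 SD above library mean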
TMEM16A act = mouse TMEM16A channel activation, primary screen. AID 623877. B-score at 10 µM. Q8BHY3. hit rate 0.3% among 340,000. HEK293 TMEM16A/YFP-H148Q/I152L, iodide quench fluorescence; hits give low values;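 active = fluorescence-ratio B-score plate-corrected deviation score at least 3 library SD below zero, with starting fluorescence score within 5 deviations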;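 also: channel opened by trigger with iodide after compound preincubation; score built on the fluorescence ratio of max minus min over baseline; more negative score means more quench and so TMEM16A activation or potentiation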
TMEM16A inh = mouse TMEM16A channel inhibition, primary screen; Q8BHY3; HEK293 TMEM16A/YFP iodide influx fluorescence, ionomycin; normalized B-score (activity score, 25-100; higher = stronger inhibition) at 10 µM; hit rate 1.2% among 310,000; AID 588511;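 active = ratio plate-corrected score three or more library SD toward inhibition, starting fluorescence score within five deviations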;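 also: score derived from kinetic fluorescence span divided by baseline fluorescence per well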
TMEM16A reconf = reconfirmed blocker of mouse TMEM16A calcium-activated chloride channel; shares compounds with TMEM16A inh; inhibition, % at 10 µM; hit rate 39% among 2,300; HEK293 TMEM16A/YFP-H148Q, iodide quench fluorescence; ionomycin added to raise cell calcium;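 active = mean duplicate percent inhibition, scaled so buffer wells are 0 and the reference blocker 100, over three buffer SD above buffer mean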
HEK293 Ca mobil = counter-screen for TMEM16A inhibitors: effect on calcium mobilization; shares compounds with TMEM16A inh; TMEM16A/YFP HEK293, Fluo4 calcium mobilization; calcium response (% of ionomycin), % at 10 µM; hit rate 2% among 2,300;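 active = duplicate-averaged calcium signal over 20% of the ionomycin maximum, relative to buffer baseline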;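 also: each well's signal is peak minus trough fluorescence divided by its pre-addition baseline; 0% = buffer wells and 100% = ionomycin wells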
Parental YFP cnt = counter-screen for TMEM16A inhibitors: effect in parental YFP-HEK293 cells | shares compounds with TMEM16A inh | YFP ratio F(max-min)/F0 at 10 µM | 2,300 tested, under 10 active | AID 652233 | iodide YFP quench, ionomycin;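 active = yellow fluorescent protein signal ratio exceeding the buffer control mean by over 5 SD of those controls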;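 also: ratio is mean of duplicate wells from kinetic YFP trace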
ClC-1 rat inh = rat ClC-1 inhibition, TMEM16A specificity screen | shares compounds with TMEM16A inh | CHO ClC-1-YFP, iodide influx fluorescence quench; iodide control reads 0, buffer control 100 | ratio percent, % at 10 µM | 2,300 tested, under 10 active | AID 652236;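 active = duplicate-mean ratio percent above the mean of iodide-only control wells, which defines zero, plus 5 of their SD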;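 also: higher percent means stronger block of ClC-1 iodide influx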
* marks the source's active call; other numbers are inactive results; i = inactive; nt = not tested or not shown. Compounds with a hit are over-represented: about 2.4% of the library has one in this group of screens.

SMILES | CHT block | CHT allo act | TMEM16A act | TMEM16A inh | TMEM16A reconf | HEK293 Ca mobil | Parental YFP cnt | ClC-1 rat inh
COc1cccc(CNCCc2c[nH]c3ccccc23)c1OCc1ccccc1 | i | i | i | 25* | 54%* | i | -0.85 | -18
CCOC(=O)C1CCN(C(=O)CN2C(=O)COc3ccc(C(C)(C)C)cc32)CC1 | i | i | i | i | nt | nt | nt | nt
O=c1nc(SCc2cccc(C(F)(F)F)c2)nc2ccccn12 | i | i | i | i | nt | nt | nt | nt
CCCn1nnnc1NCc1ccccc1OCc1ccc(F)cc1 | i | i | i | i | i | i | -1.1 | -7
O=C(NCc1ccccc1C(F)(F)F)C1CC(O)CN1C(=O)Nc1ccccc1 (stereo unspecified) | i | i | i | i | i | i | -0.85 | -8
CCOC(=O)c1c(C)n(C)c2ccc(OCC(O)Cn3c(C)nc4ccccc43)cc12 (stereo unspecified) | i | i | i | 100* | i | i | -1.1 | -10
Cc1ccc([C@@H]2CC=C(C(=O)O)[C@H](c3ccc(Cl)cc3)N2S(=O)(=O)c2ccc(C)cc2)cc1 | i | i | i | 25* | 16%* | i | -1 | -3
COCc1cccc(N2C(=O)CC(C3C=C(C)C4C(=O)N(c5cccc(COC)c5)C(=O)C4C3)C2=O)c1 (stereo unspecified) | i | i | i | i | nt | nt | nt | nt
CO[C@H]1C=CO[C@@]2(C)Oc3c(C)c(O)c4c(O)c(c5c(c4c3C2=O)NC2(CCN(CC(C)C)CC2)N=5)=NC(=O)C(C)=CC=C[C@H](C)[C@H](O)[C@@H](C)[C@@H](O)[C@@H](C)[C@H](OC(C)=O)[C@@H]1C | i | i | nt | i | nt | nt | nt | nt
CN1CCc2c(OCc3ccc(F)cc3)cccc2C1=O | i | i | i | i | nt | nt | nt | nt
O=C(O)c1ccc(N=Nc2c(O)[nH]c3cc(Cl)ccc23)cc1 | i | i | i | i | nt | nt | nt | nt
N#Cc1c(-c2ccccc2)nc(SCc2cccc(Cl)c2)[nH]c1=O | i | i | i | 100* | 83%* | i | -0.99 | -19
CCOC(=O)c1ccc(-n2c(O)c(/C=N/NC(=O)C3COc4ccccc4O3)c3ccccc3c2=O)cc1 (stereo unspecified) | i | i | i | i | nt | nt | nt | nt
O=C(NCc1ccco1)C1CCCN(c2nnc(-n3cccc3)s2)C1 (stereo unspecified) | i | i | i | i | nt | nt | nt | nt
COc1cc(C(=O)NC2Cc3ccccc3C2)ccc1OC1CCN(C(C)=O)CC1 | i | i | i | i | nt | nt | nt | nt
CCOC(=O)c1cc(C)n(Cc2cccc(OC)c2OC)c1C | i | i | i | 25* | 29%* | i | -0.9 | -14
CC(c1ccco1)N(C(=O)CSc1ccc(Br)cc1)c1ccccn1 (stereo unspecified) | i | i | i | 100* | 18%* | i | -1.2 | -14
COc1ccc(C(=O)Nc2ccc(Cl)cc2C(=O)N2CCCC(C)C2)cc1 (stereo unspecified) | i | i | i | i | nt | nt | nt | nt
O=C(c1ccc(CNc2c(N3CCCC3)c(=O)c2=O)cc1)N1CC=C(c2ccccc2)CC1 | i | i | i | i | nt | nt | nt | nt
Fc1ccc(-c2csc(N3CCC(c4ccccc4)C3)n2)cc1 (stereo unspecified) | i | i | i | 100* | i | i | -0.87 | -10
CC(NCCc1ccc(O)cc1)C(O)c1ccc(O)cc1 (stereo unspecified) | i | i | i | 100* | i | i | -0.92 | -10
CCCCN(Cc1cc2cc(OC)ccc2[nH]c1=O)S(=O)(=O)c1ccc(C)cc1 | i | i | i | 25* | 29%* | i | -0.64 | -18
CCCC(=O)Nc1nnc(SCC)s1 | i | i | i | i | nt | nt | nt | nt
CCOC(=O)N1CCN(c2nc(-c3ccc(Cl)cc3)cs2)CC1 | i | i | i | i | nt | nt | nt | nt
COc1ccc(C2=NO[C@@H]3[C@@H]4C[C@@H]([C@H]5C(=O)N(c6ccc7c(c6)OCO7)C(=O)[C@@H]45)[C@H]23)cc1OC | i | i | i | i | nt | nt | nt | nt
SMILES | CHT block | CHT allo act | TMEM16A act | TMEM16A inh | TMEM16A reconf | HEK293 Ca mobil | Parental YFP cnt | ClC-1 rat inh
CCN(CC)S(=O)(=O)c1cccc(C(=O)Nc2ccc(C#N)cc2)c1 | i | i | i | 100* | i | i | -1.1 | -20
COc1ccc(CC(=O)Nc2nc(-c3ccc(OC)c(OC)c3)cs2)cc1OC | i | i | i | 25* | 35%* | i | -0.91 | -2
COc1cc(-c2nc(S(=O)(=O)c3ccccc3)c(N3CCOCC3)o2)cc(OC)c1OC | i | i | i | 100* | i | i | -1 | -7
O=c1c(Cc2ccccc2)c(O)c2cccc3c4c(n1c23)CCCC4 | i | i | i | 25* | 41%* | i | -0.92 | -8
CN(C)CC1CCCCC1OC(=O)c1ccc(Cl)cc1 (stereo unspecified) | i | i | i | i | nt | nt | nt | nt
Cc1ccc(O)c(-c2cc(C(F)(F)F)[nH]n2)c1 | i | i | i | 100* | 56%* | i | -1.2 | -28
CNS(=O)(=O)c1cccc(C(=O)OCC(=O)/C=C2/N(C)c3ccccc3C2(C)C)c1 | i | i | i | i | 21%* | i | -1.2 | -6
O=C1CCC(C(=O)OCc2ccccc2)N1 (stereo unspecified) | i | i | i | i | nt | nt | nt | nt
Cc1ccccc1C(=O)N=c1c(C#N)cc2c(=O)n3cccc(C)c3nc2n1Cc1ccco1 | i | i | nt | i | nt | nt | nt | nt
Cc1ccc(C(=O)O/N=C2\CC3CCC2(C)C3(C)C)cc1 (stereo unspecified) | i | i | i | 25* | i | i | -1.1 | -4
COc1ccc(Cn2c(=O)[nH]c3cc(C(=O)N4CCN(Cc5ccccc5)CC4)ccc3c2=O)cc1 | i | i | i | 25* | i | i | -1.1 | -16
Cc1noc(C)c1COC(=O)c1cc(F)c(F)cc1Cl | i | i | i | i | nt | nt | nt | nt
Cc1cccc(NC(=O)C2C(c3ccccc3)C2(Cl)Cl)c1 (stereo unspecified) | i | i | i | 100* | i | i | -0.91 | -10
O=c1c(C/C=C/c2ccccc2)c(O)ccn1Cc1ccc(Cl)cc1Cl | i | i | i | 100* | i | i | -0.78 | -18
CCOC(=O)c1sc(NC(=O)CSc2nc3c(cc2C#N)CCCCCC3)c(C#N)c1C | i | i | i | 100* | i | i | -1.5 | -6
COc1ccc(CCNC(=O)COC(=O)/C=C/c2ccc3c(c2)OCO3)cc1OC | nt | nt | i | nt | nt | nt | nt | nt
O=C(C1CCC(=O)N(C2CC2)C1)N1CCC(Oc2cccc(C(F)(F)F)c2)CC1 (stereo unspecified) | nt | nt | i | nt | nt | nt | nt | nt
COc1ccccc1CNC(=O)CCC(=O)N1CCOc2ccc(Cl)cc21 | i | i | i | i | nt | nt | nt | nt
CCOc1ccc(CN(C)C(=O)[C@H](Cc2ccccc2)NC(=O)OCc2ccccc2)cc1OC | i | i | i | 25* | i | i | -1.1 | -7
